# Experimental data reported in PubChem BioAssay.
# Unmarked numbers belong to inactive results. For some assays here: Measured potencies and affinities stand elsewhere. Active and inactive are the calls of the source. Unless noted, the rule behind the calls is not given here.
# Experiments:
# [1] = antimalarial activity against Dd2 strain (AID 2302;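 active = growth inhibition above 50% at the single 2 µM test dose, taken to imply half-maximal potency below 2 µM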;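 note: 0% = DMSO untreated growth and 100% = chloroquine plus artemisinin killed control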); settings: P. falciparum Dd2 in RBCs, LDH growth readout, 72 h; at 2 µM; hits give high values
# [2] = HepG2 cytotoxicity, primary screen, cytotoxicity control for P. falciparum antimalarial project, cell-based, ATP luminescence (AID 2303;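 active = inhibition above 50%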;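 note: 0% = DMSO wells and 100% = digitonin-killed cells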); settings: HepG2 viability, 24-48 h, at 10 µM, hits give high values
# [3] = molecular target: L-lactate dehydrogenase (Plasmodium falciparum (isolate CDC / Honduras)) (UniProt Q27743); assay: PfLDH activity inhibition – cell lysate, 3D7 strain, counter-screen for P. falciparum growth inhibition project (AID 2304);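 note: 0% = vehicle and 100% = reference inhibitor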; settings: P. falciparum 3D7 crude extract, LDH APAD/NBT absorbance; at 2 µM; hits give high values
# [4] = inhibition of 3D7 malaria parasite growth – strain 3D7 (AID 2306);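 note: 0% = DMSO wells and 100% = chloroquine plus artemisinin control wells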; settings: P. falciparum 3D7 erythrocytic growth, LDH absorbance, 72 h; at 2 µM; hits give high values
# [5] = molecular target: Calcium-dependent protein kinase 1 (Plasmodium falciparum (isolate 3D7)) (UniProt P62344); assay: PfCDPK1 kinase inhibitors, biochemical, TCAMS library (AID 1159585; cut-off not given, nearly all actives have IC50 up to about 0.98 µM;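 note: inhibitors leave more ATP so luminescence rises with inhibition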); settings: recombinant PfCDPK1, Kinase-Glo ATP depletion luminescence
# [6] = molecular target: Plasmodium falciparum protein kinase 6 (PK6, PF3D7_1337100) (UniProt Q8IDW1); assay: PfPK6 kinase inhibitors, biochemical, TCAMS library (AID 1159586); settings: recombinant PfPK6, Kinase-Glo ATP depletion luminescence
# [7] = molecular target: Protein kinase 7 (PK7), Plasmodium falciparum 3D7 (PF3D7_0213400) (UniProt Q7YTF7); assay: inhibition of Plasmodium PK7 catalytic activity – biochemical, TCAMS antimalarial set, Kinase-Glo luminescence (AID 1159587); settings: recombinant PfPK7, Kinase-Glo ATP depletion luminescence
# [8] = molecular target: Calcium-dependent protein kinase 4 (Plasmodium falciparum (isolate 3D7)) (UniProt Q8IBS5); assay: PfCDPK4 kinase inhibitors, biochemical, TCAMS library (AID 1159588; cut-off not given, nearly all actives have IC50 up to about 0.91 µM); settings: recombinant PfCDPK4, Kinase-Glo ATP depletion luminescence
# Chain of Calcium-dependent protein kinase 4 (Plasmodium falciparum (isolate 3D7)) (Q8IBS5 whole entry, looked up): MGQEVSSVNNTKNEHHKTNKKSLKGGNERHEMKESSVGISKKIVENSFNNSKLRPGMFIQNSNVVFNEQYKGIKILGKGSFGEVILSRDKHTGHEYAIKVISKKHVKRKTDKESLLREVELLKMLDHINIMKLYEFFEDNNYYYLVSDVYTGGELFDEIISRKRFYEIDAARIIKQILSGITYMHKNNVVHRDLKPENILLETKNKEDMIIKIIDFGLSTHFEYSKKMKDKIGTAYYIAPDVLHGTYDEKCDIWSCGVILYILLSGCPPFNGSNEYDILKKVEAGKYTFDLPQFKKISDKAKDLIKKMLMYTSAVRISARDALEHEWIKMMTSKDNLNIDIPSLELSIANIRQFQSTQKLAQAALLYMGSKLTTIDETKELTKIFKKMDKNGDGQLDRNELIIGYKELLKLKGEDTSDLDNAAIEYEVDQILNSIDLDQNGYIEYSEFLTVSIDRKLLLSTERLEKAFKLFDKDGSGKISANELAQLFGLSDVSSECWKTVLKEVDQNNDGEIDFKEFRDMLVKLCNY
# Chain of Protein kinase 7 (PK7), Plasmodium falciparum 3D7 (PF3D7_0213400) (Q7YTF7 1-343): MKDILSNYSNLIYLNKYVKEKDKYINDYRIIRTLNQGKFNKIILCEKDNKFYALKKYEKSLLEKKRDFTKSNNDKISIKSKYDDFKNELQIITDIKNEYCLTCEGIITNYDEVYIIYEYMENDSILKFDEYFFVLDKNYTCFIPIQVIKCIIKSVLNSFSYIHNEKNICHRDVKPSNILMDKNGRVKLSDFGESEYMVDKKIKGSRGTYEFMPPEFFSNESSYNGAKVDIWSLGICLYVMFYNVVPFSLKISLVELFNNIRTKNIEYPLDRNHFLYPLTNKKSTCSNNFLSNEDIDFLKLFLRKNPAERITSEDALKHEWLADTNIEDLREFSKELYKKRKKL
# Chain of Calcium-dependent protein kinase 1 (Plasmodium falciparum (isolate 3D7)) (P62344 whole entry, looked up): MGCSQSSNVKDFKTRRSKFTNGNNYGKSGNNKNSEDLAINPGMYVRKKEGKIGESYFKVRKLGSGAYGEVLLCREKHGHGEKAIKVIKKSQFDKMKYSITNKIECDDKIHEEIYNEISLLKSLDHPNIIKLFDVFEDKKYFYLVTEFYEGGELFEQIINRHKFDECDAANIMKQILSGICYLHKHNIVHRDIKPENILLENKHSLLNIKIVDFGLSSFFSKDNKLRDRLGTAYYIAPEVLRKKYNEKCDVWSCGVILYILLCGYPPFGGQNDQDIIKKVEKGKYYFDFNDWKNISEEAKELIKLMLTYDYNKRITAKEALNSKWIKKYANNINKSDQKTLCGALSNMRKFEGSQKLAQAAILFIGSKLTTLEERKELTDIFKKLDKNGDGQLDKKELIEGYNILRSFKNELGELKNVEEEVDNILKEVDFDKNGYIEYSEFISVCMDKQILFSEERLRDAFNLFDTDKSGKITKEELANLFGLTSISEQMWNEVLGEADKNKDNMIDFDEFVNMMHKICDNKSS
# Chain of L-lactate dehydrogenase (Plasmodium falciparum (isolate CDC / Honduras)) (Q27743 whole entry, looked up): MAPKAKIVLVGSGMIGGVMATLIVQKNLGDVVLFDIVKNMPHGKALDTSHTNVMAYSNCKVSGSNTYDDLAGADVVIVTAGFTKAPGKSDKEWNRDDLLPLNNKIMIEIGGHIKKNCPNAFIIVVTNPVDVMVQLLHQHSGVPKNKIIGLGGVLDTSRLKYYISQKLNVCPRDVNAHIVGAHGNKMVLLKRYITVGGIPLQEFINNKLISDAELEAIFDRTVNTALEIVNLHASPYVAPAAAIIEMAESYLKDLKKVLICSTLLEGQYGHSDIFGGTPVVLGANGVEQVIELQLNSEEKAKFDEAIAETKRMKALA
# Chain of Plasmodium falciparum protein kinase 6 (PK6, PF3D7_1337100) (Q8IDW1 1-305): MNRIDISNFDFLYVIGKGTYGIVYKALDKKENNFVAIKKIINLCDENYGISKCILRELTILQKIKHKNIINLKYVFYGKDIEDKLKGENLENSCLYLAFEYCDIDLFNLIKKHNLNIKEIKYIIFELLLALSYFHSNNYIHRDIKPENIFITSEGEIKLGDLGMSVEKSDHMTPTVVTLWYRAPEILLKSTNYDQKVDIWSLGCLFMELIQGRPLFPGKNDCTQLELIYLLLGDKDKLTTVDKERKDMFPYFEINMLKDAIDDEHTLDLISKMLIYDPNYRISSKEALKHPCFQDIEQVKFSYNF
SMILES,growth inhibition [1],inhibition [2],inhibition [3],growth inhibition [4],outcome [5],outcome [6],outcome [7],outcome [8]
Oc1ccc2nc(NCCCc3ccccc3)nc(NCCCc3ccccc3)c2c1,93% (active),5%,-3%,101% (active),inactive,inactive,inactive,inactive
Cc1cc(C(=O)CN2C(=O)NC(C)(c3ccc4ccccc4c3)C2=O)c(C)n1Cc1ccco1 (stereo not given),71% (active),12%,1%,97% (active),inactive,inactive,inactive,inactive
Cc1ccccc1C1CCN(C2CCC(NC(=O)/C=C/c3cccc(F)c3F)CC2)CC1 (stereo not given),45%,57% (active),-3%,89% (active),inactive,inactive,inactive,inactive
NC1CCCN(Cc2cccc(-c3ccc(-c4nc5ccccc5[nH]4)cc3)c2)C1 (stereo not given),73% (active),25%,-6%,101% (active),inactive,inactive,inactive,inactive
Cc1cc(N[C@@H](Cc2ccccc2)C(=O)NCc2cccc(F)c2)nc(NCCc2cccs2)n1,22%,9%,2%,99% (active),inactive,inactive,inactive,inactive
Cc1ccc(-n2cc(CNCCCn3ccnc3)c(-c3cccc(C)c3)n2)cc1,36%,9%,-2%,99% (active),inactive,inactive,inactive,inactive
Nc1ccc2nc(C=Cc3ccc(Cl)cc3)[nH]c2c1,83% (active),19%,1%,91% (active),inactive,inactive,inactive,inactive
Cc1cnc(C(=O)Nc2ccc3c(c2)CCCN(Cc2c[nH]c4cnccc24)C3)cn1,20%,0%,-3%,92% (active),inactive,inactive,inactive,inactive
FC(F)(F)c1ccc2nc(-c3ccc(-c4cccc(CNCCc5cccnc5)c4)s3)[nH]c2c1,98% (active),26%,-3%,101% (active),inactive,inactive,inactive,inactive
CCCCN1CCCN(Cc2cccc(NC(=O)c3ccc(-c4ccccc4)cc3)c2)CC1,8%,19%,5%,92% (active),inactive,inactive,inactive,inactive
COc1cc(NC(=O)/C=C/c2ccccc2Cl)cc(OCCN2CCC(O)(c3ccccc3)CC2)c1,46%,48%,-1%,102% (active),inactive,inactive,inactive,inactive
O=C(COc1ccccc1Cl)N1CCc2cc3nccc(N4CCN5CCC[C@H]5C4)c3cc21,99% (active),4%,-1%,91% (active),inactive,inactive,inactive,inactive
CCCCC(NCC)c1ccc(OCCOc2ccc(C(CCCC)NCC)cc2)cc1 (stereo not given),99% (active),100% (active),3%,101% (active),inactive,inactive,inactive,inactive
COc1ccc2nc(C)cc(Nc3ccc(Oc4ccc5ccccc5c4Cl)c(Cl)c3)c2c1,98% (active),32%,7%,100% (active),inactive,inactive,inactive,inactive
COc1ccc(-c2cnc3ccc(NCc4ccc(F)cc4)nn23)cc1OC,99% (active),35%,-2%,97% (active),inactive,inactive,inactive,inactive
Nc1ncc(-c2ccc(NC(=O)Nc3cc(C(F)(F)F)ccc3F)cc2)c(N)n1,21%,96% (active),-5%,99% (active),inactive,inactive,inactive,inactive
Cn1c(NC(=O)c2ccc(CNC(=O)c3ccc(O)c(-c4ccc(Cl)c(Cl)c4)c3)cc2)nc2ccccc21,74% (active),20%,-1%,94% (active),inactive,inactive,inactive,inactive
CCOc1ccc(-c2nc(NC(=O)COc3ccc(OC)cc3)sc2C)cc1,87% (active),0%,-9%,99% (active),inactive,inactive,inactive,inactive
CCc1cccc2c(C#N)cn(CC(=O)NCCc3ccccc3)c12,64% (active),1%,2%,95% (active),inactive,inactive,inactive,inactive
Cc1nc(-c2nc(NCc3ccncc3)ncc2-c2ccsc2)sc1C,83% (active),8%,2%,91% (active),inactive,inactive,inactive,inactive

SMILES,growth inhibition [1],inhibition [2],inhibition [3],growth inhibition [4],outcome [5],outcome [6],outcome [7],outcome [8]
O=c1cc(NCCCNCc2scc(I)c2I)[nH]c2ccccc12,73% (active),-16%,-1%,100% (active),inactive,inactive,inactive,inactive
Cc1cc(=O)c(-c2ccc(Oc3ccc(F)cc3)cc2)c(C)[nH]1,59% (active),-3%,3%,85% (active),inactive,inactive,inactive,inactive
CN1CCC(C(=O)N(Cc2ccc(-c3ccc(CNCCc4ccc(S(C)(=O)=O)cc4)cn3)cc2)Cc2cccc(F)c2)CC1,90% (active),10%,-4%,98% (active),inactive,inactive,inactive,inactive
CCOC(=O)CNC(=O)c1cc(=O)c2ccccc2o1,-4%,22%,-4%,99% (active),inactive,inactive,inactive,inactive
Oc1ccc2c(c1CNC1CCCCC1)CCCC2,94% (active),0%,-3%,98% (active),inactive,inactive,inactive,inactive
COc1cc2nc(Cl)nc(Nc3ccncc3)c2cc1OC,33%,11%,-2%,86% (active),inactive,inactive,inactive,inactive
CCCN(CCC)C(C)CCC(C)Nc1c2ccc(Cl)cc2nc2ccc(OC)cc12 (stereo not given),99% (active),41%,3%,101% (active),inactive,inactive,inactive,inactive
Cc1cc(=O)c2cc(-c3ccc(OC(F)(F)F)cc3)ccc2[nH]1,95% (active),-3%,3%,96% (active),inactive,inactive,inactive,inactive
CCOC(=O)c1[nH]c2cc(Cl)cc(Cl)c2c1/C=C/C(=O)Nc1ccc(-c2cnc(NC(C)=O)[nH]2)cc1,65% (active),45%,-3%,100% (active),inactive,inactive,inactive,inactive
Cc1cc2[nH]c(-c3ccc(C(=O)NCCCN4CCN(c5cccc(Cl)c5)CC4)s3)nc2cc1Cl,93% (active),7%,-1%,100% (active),inactive,inactive,inactive,inactive
COc1cc(OC)cc(-c2nc3c(C#N)c(OCCN(C)C)ccc3[nH]2)c1,25%,4%,-3%,99% (active),inactive,inactive,inactive,inactive
CCOc1cc(C(=O)N[C@@H](Cc2ccccc2)[C@H](O)CNCc2cc(OC)cc(OC)c2)cc(N2CCCC2=O)c1,63% (active),0%,4%,94% (active),inactive,inactive,inactive,inactive
CCCNCc1ccc(-c2ccc(CN(Cc3cccs3)C(=O)C3CCN(C)CC3)cc2)nc1,35%,10%,-3%,99% (active),inactive,inactive,inactive,inactive
Cc1cc(N2CCN(CC3CCN(C)CC3)CC2)nc(Nc2ccc(Br)cc2)n1,100% (active),31%,5%,100% (active),inactive,inactive,inactive,inactive
COc1ccc(Cn2c(=O)[nH]c3cc(C(=O)NC4CCN(Cc5ccccc5)CC4)ccc3c2=O)cc1,45%,10%,-7%,97% (active),inactive,inactive,inactive,inactive
Cc1ccc(NC(=O)c2ccc3ncccc3c2)cc1OC1CCN(CCC(C)C)C1 (stereo not given),62% (active),5%,-4%,98% (active),inactive,inactive,inactive,inactive
CCCc1cc(Cc2cnc(N)nc2N)cc(CCC)c1OCCCC(=O)OCC,-5%,-8%,-2%,94% (active),inactive,inactive,inactive,inactive
O=C(C=CC(=O)N1CCCCC1)NCc1ccccc1,-3%,6%,-2%,100% (active),inactive,inactive,inactive,inactive
CN1CCN(CC2(Nc3nccc(NCCc4cn(C)c5ccccc45)n3)CCCCC2)CC1,41%,67% (active),2%,91% (active),inactive,inactive,inactive,inactive
O=C(Nc1nc2cc(S(=O)(=O)NCCCN3CCOCC3)ccc2n1CCCn1ccnc1)c1ccc(Cl)cc1,-6%,-27%,-1%,95% (active),inactive,inactive,inactive,inactive
